Experimental data taken from PubChem BioAssay AID1307 (SRMLSC, 2008).
Among all 1,200 compounds or so, fewer than 10 were called active.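 Rule for the calls: active = inhibition reaching a set limit at one or more tested concentrations; inactive = inhibition under that limit at every dose.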 Only a sample is shown. Potency and affinity values are given separately.

Test: yeast RAM network inhibitors, dose response, S. cerevisiae (AID 1307);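 note: 0% = DMSO vehicle wells and 100% = 10 µM 1-NA-PP1 control; higher inhibition means more yeast growth since RAM block rescues cells from 5-FOA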
Details: S. cerevisiae RAM network URA3 reporter, 5-FOA growth OD615, hits give high values, yeast express analog-sensitive mutant Cbk1 kinase; at 100 µM unless noted

Max inhibition, inactive:
Cc1ccc(-n2c(O)c(/C=N/c3ncn[nH]3)c3ccccc3c2=O)cc1 10.6%
COc1ccc(/C=C(\C#N)C(=O)NCCc2ccccc2)cc1OCc1ccccc1 4.42% [at 1.563 µM]
CCOC(=O)C1=C(c2ccccc2)N=c2s/c(=C\c3cc(OC)c(OC)c(OC)c3)c(=O)n2C1c1cccs1 (configuration not stated) 14.2%
O=C(COC(=O)c1cc(Cl)ccc1[N+](=O)[O-])NCc1ccc(Cl)cc1Cl 4.62% [at 1.563 µM]
C=CCSc1nnc(CCCCCN2C(=O)c3cccc4cccc(c34)C2=O)o1 6.81%
Cc1ccc(/C=C/c2ccc(=O)n(Cc3ccccc3Cl)n2)cc1 3.92% [at 3.125 µM]
O=C(/C=C/c1cccc(C(F)(F)F)c1)Nc1cccc(C(F)(F)F)c1 2.77% [at 12.5 µM]
COc1ccc(C(=O)/C=C/c2ccc(OC)c(COc3ccccc3F)c2)cc1 3.26% [at 12.5 µM]
S=C(NCCC(c1ccccc1)c1ccccc1)Nc1ccccc1Cl 2.81%
Cc1ccc(NC(=O)Cc2ccc(Cl)c(Cl)c2)cc1S(=O)(=O)N(C)C 1.65%
CCN(CC)S(=O)(=O)c1cccc(C(=O)OCC(=O)c2ccc3c(c2)OCCO3)c1 3.81% [at 6.25 µM]
CC(C)Cn1c(N)c(-c2nc(C(C)C)c(C(=O)c3ccccc3F)s2)c(=O)n(C)c1=O 7.65%
COc1cccc(CN(Cc2ccccc2F)S(=O)(=O)c2ccc(S(=O)(=O)NCc3ccccc3)cc2)c1 4.33%
COc1cccc(CN(Cc2ccco2)C(c2ccc(F)cc2)c2nnnn2C(C)(C)C)c1 (configuration not stated) 5.18%
O=C(COC(=O)c1ccc(CSc2ccc(Cl)cc2)cc1)Nc1ccccc1 4.59%
CCOC(=O)c1c(-c2ccc(OC)cc2)csc1NC(=O)CSc1ccccc1 5.06%
C=C(C)CNC(=S)Nc1nc2c(cc1C(=O)OCC)CCCC2 2.44% [at 25 µM]
COC(=O)c1cc(=O)n(CCc2ccccc2)c(=Nc2ccc(F)cc2)s1 4.08% [at 50 µM]
O=C(O)CSc1nc(-c2ccc(Cl)cc2)nc2c1oc1ccccc12 6.31% [at 50 µM]
COc1ccc(OC)c(NC(=O)C(Sc2ccccc2)c2ccccc2)c1 (configuration not stated) 4.44% [at 50 µM]
O=C(Nc1ccccc1-c1nnc(SCc2ccccc2Cl)o1)c1ccccc1 2.67% [at 50 µM]
Cc1ccccc1N1C(=O)CC1(C#N)c1ccc(OCc2ccccc2)cc1 (configuration not stated) 3.12% [at 50 µM]
